About 2,100 (3.2%) of roughly 65,000 compounds showed an effect of 50% or more. The median lay at about -52%. This excerpt belongs to a sample that is enriched for strong results.

The subject of this experiment is Plasmodium falciparum. In words: Screen against P. falciparum Asexual Blood Stage (ABS), at 5uM. In kind it is functional, Dd2. The settings on record: tested at 5 uM.
As to `CC(=O)N1CCc2[nH]nc(C(=O)N3CCOCC3)c2C1`, the INHIBITION was -75.4%.

As to `COc1ncccc1CNC1CCc2c(ccc(=O)n2C)C1` (stereo not drawn), the INHIBITION is on record as -74.3%. With `COc1ccccc1N1CCC(NCc2c(C)noc2C)C1` (stereo not drawn), the INHIBITION was 28.4%. `Cc1ccc(N2CCC3(CC2)CCN(C2CCOCC2)CC3)nn1`: the INHIBITION turned out to be -77.4%. To `CCC[C@H]1CN(S(=O)(=O)c2ccc(-c3c(C)noc3C)s2)C[C@@H]1N` belongs 72.8%; to `CCc1nc2c(c(NC3CCC3)n1)CCN(C(=O)CO)CC2`, -35.7%. As for `Cc1cccc(C)c1OCC(C)Nc1nc(N)nc2c1CCNC2` (stereo not drawn), the INHIBITION came out at 67%. Under `CC(NCCN1CCC(N(C)C)CC1)c1ccc(F)cc1N(C)C` (stereo not drawn) stands 58.1%. For `Cc1ccc(OCCN2CCCC(c3cc(C(N)=O)[nH]n3)C2)cc1` (stereo not drawn), the INHIBITION was -109%. As for `CCCc1nc(C)c(C(=O)NCCn2nc3ccccn3c2=O)s1`, the INHIBITION is -201%. Consider `CCN1CCOC(CNCc2ccccc2OCc2ccccn2)C1` (stereo not drawn), for which the INHIBITION is given as 7.77%. Under `Cc1nn(C)c(C)c1CN(C)CC1(O)CCCN(C)C1` (stereo not drawn) stands -56.8%. To `O=C([C@@H]1CC[C@@H]2[C@@H](CCN2Cc2ccoc2)O1)N1CCCC1` belongs -94.6%.

In the case of `O=C(C1CC1)N1CCc2ccccc2C12CCNCC2`, the INHIBITION is -55.8%. Consider `CCOCC(=O)N1CCC(C2CCN(Cc3ccc(Cl)cc3)C2)CC1` (stereo not drawn), for which the INHIBITION was 0.245%. Turning to `c1ccc(CN2CCc3c(COCC4CC4)cncc3C2)nc1`, the INHIBITION turned out to be 59.3%.

In the case of `Cc1cc(CNC(=O)NCC(O)c2cccc(C(F)(F)F)c2)no1` (stereo not drawn), the INHIBITION is recorded as -34.1%.

Consider `O=C1COC2(CCN(Cc3ccoc3)CC2)CN1c1ccsc1`, for which the INHIBITION was found to be -66%. For the molecule `CN(Cc1ccccc1)C(=O)CSc1ccc2c(c1)OCCO2`, the INHIBITION is recorded as -122%. Under `Fc1cccc(NCc2ncc[nH]2)c1` stands -155%; under `CCc1cccc(N2CCC(NC(=O)C3CCC3)CC2)c1`, -52.2%; under `Cc1ccc(F)c(N2CCCC(Nc3nccn4cnnc34)C2=O)c1` (stereo not drawn), -141%. Under `Cc1cnn(C2CN(CC(O)c3ccc(F)cc3)C2)c1` (stereo not drawn) stands 57.4%; under `Cc1nc(N2CCOCC2)nc2c1CCN(C(=O)N1CCCC1)CC2`, -112%.

Regarding `CCc1ccsc1C(=O)N1CCN(CCN2C(=O)CCC2=O)CC1`, the INHIBITION worked out at -170%. With `Cc1ccc(C(C)NC(=O)N2CCCN(CC(F)F)CC2)s1` (stereo not drawn), the INHIBITION is given as -73.5%.

For `CC(C)n1c(=O)c2sccc2n(CC(=O)Nc2ccccc2)c1=O`, the INHIBITION was -27.6%. Under `COc1ccc(CNCCn2c(C)nc3ccccc32)cc1O` stands -82.4%; under `O[C@H]1[C@H](n2cc(CN3CCCC3)nn2)c2ccccc2C12CCNCC2`, 63.2%; under `Cc1nc2ccccn2c1CC(=O)N[C@@H]1CC[C@@H](N2CCOCC2)[C@@H]1O`, -72.5%. To `Cc1cnn(CCNCC(O)COc2ccc(Cl)cc2Cl)c1` (stereo not drawn) belongs 20.2%. Regarding `CC(C)(O)CN1CCN(C(=O)c2cccc3cccnc23)CC1`, the INHIBITION is 24.5%.

`Cc1ccc(C(=O)O)cc1CNC(=O)CN1CC[C@](C)(O)C(C)(C)C1`: the INHIBITION is -0.0274%. To `CC(=O)Nc1c(C)noc1C=Cc1ccc(S(=O)(=O)N2CCCC2)cc1` belongs 11.8%; to `CN([C@@H]1CC[C@@H](N2CCCC2)[C@@H]1O)S(=O)(=O)c1ccccc1`, 51.6%. Regarding `Cc1cccnc1C(Cc1ccsc1)NC(=O)Cn1cccnc1=O` (stereo not drawn), the INHIBITION is recorded as 4.78%.

As to `CCOCC1CN(C(=O)c2cccn2C)Cc2cnn(CC3CC3)c21` (stereo not drawn), the INHIBITION is 57.8%. Under `CN(C)c1ncc(CNC(=O)Nc2ccccc2F)n1C` stands -31%. Consider `COCCNc1ncc(-c2cccc(OC)c2)c(-c2nccn2C)n1`, for which the INHIBITION worked out at 69.3%. Under `CCOc1ccc(CSC(C)c2nc(C)no2)nc1` (stereo not drawn) stands -173%; under `COCC1CC2(CCN(Cc3ccoc3)CC2)CN1Cc1ccccn1` (stereo not drawn), 57.2%.

For `Cc1nn(C)c(Cl)c1CNCc1cccnc1N1CCOCC1`, the INHIBITION was -69.2%. With `CCCN(C(=O)c1ccncc1)c1nc2c(s1)CCc1c-2cnn1C`, the INHIBITION stood at 55.6%. In the case of `Cc1noc(CN(C)CC2CCCN(CCc3ccc(Cl)cc3)C2)n1` (stereo not drawn), the INHIBITION is recorded as -72.6%.

`Cc1cc(C)cc(CN2CCN(Cc3cc(C#N)n(C)c3)CC2=O)c1`: the INHIBITION is recorded as 18.4%.

Turning to `Cc1noc(C)c1C(=O)N1Cc2ncn(C)c2C(COCC2CC2)C1` (stereo not drawn), the INHIBITION was -98.5%. In the case of `COCC1c2c(cnn2C)CCN1C(=O)c1cscn1` (stereo not drawn), the INHIBITION is -109%. In the case of `Cn1cc(CN2CCCC23CCN(S(C)(=O)=O)CC3)cn1`, the INHIBITION stood at -54.3%.

With `COc1ccc(C2(C(=O)NC3CCc4nccn4C3)CCCC2)cc1` (stereo not drawn), the INHIBITION is 47.5%. To `CC(C)CC(=O)Nc1cccc(CNCc2cccs2)c1` belongs -70.1%; to `CN(C)C(=O)CC1CC2(CCN(Cc3ccco3)CC2)c2ccccc21` (stereo not drawn), 24.7%.

For `CCCc1cc(N2CCC(NCC3(O)CCCCC3)CC2)nc(C)n1`, the INHIBITION is recorded as 8.94%. As for `COCCOCC1(CNCc2ccc(F)cc2)C[C@@H](O)[C@@H](O)C1` (stereo partly drawn), the INHIBITION was 63.6%.

These data come from ChEMBL document CHEMBL4513216, “Probing the Open Global Health Chemical Diversity Library for Multistage-Active Starting Points for Next-Generation Antimalarials” (ACS Infect Dis, 2020).
